For 22 compounds, outcome and AC50 results are on record in PubChem BioAssay (EPA / NIEHS).

Activity calls are given as the source filed them. How the source made its calls: active means hit-call score of the fitted dose curve at least 0.9, where 1 is the maximum; inactive means score below 0.9.

Read-out in test [1]: CD38, CD38 (gene 952)
The test is described as follows: BSK_SAg_CD38: BioMAP Diversity Plus: SAg Assay for CD38 Biomarker Activity (AID 2283087). As to conditions: primary human HUVEC with PBMC; actives raise or lower the signal. Put shortly:
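Fluorescence ELISA of cell-surface CD38 served as the read-out, with either increase or decrease fitted against DMSO controls. Cells were a human umbilical vein endothelium plus PBMC co-culture under SEB/TSST-1 stimulation, measured 24 h after dosing.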

Read-out in test [2]: CD40, CD40 (gene 958)
The test is described as follows: BSK_SAg_CD40: BioMAP Diversity Plus: SAg Assay for CD40 Biomarker Activity (AID 2283088). To be noted: primary human HUVEC with PBMC; actives raise or lower the signal. The method, boiled down:
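Fluorescence ELISA read-out of CD40 from umbilical vein endothelium plus peripheral blood mononuclear cells, sampled 24 h after dosing. Values come from bidirectional curve fitting with DMSO as baseline.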

Read-out in test [3]: CD69, CD69 (gene 969)
Kind of test: BSK_SAg_CD69: BioMAP Diversity Plus: SAg Assay for CD69 Biomarker Activity (AID 2283089).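 On AC50: cell surface CD69 protein quantified by ELISA with fluorescence detection.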 As to conditions: primary human HUVEC with PBMC; actives raise or lower the signal. The method, boiled down:
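Primary human vascular co-culture (umbilical vein endothelium with peripheral blood mononuclear cells) exposed to test chemical for 24 h. CD69 levels quantified by fluorescence ELISA; DMSO served as negative control for bidirectional fitting.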

Read-out in test [4]: Monocyte Chemoattractant Protein-1 (MCP1), CCL2 (gene 6347)
The test is described as follows: BSK_SAg_MCP1: BioMAP Diversity Plus: SAg Assay for Monocyte Chemoattractant Protein-1 (MCP1) Biomarker Activity (AID 2283090). As to conditions: primary human HUVEC with PBMC; actives raise or lower the signal. The method, boiled down: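 MCP-1 levels in the endothelial–PBMC SAg co-culture were quantified by ELISA at 24 h post-dosing; both increases and decreases versus DMSO scored. Cytotoxicity monitored by SRB total protein in parallel cultures.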

Read-out in test [5]: E-selectin (Homo sapiens) (UniProt P16581)
Kind of test: BSK_SAg_Eselectin: BioMAP Diversity Plus: SAg Assay for Eselectin Biomarker Activity (AID 2283091). As to conditions: primary human HUVEC with PBMC; actives raise or lower the signal. Put shortly:
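Primary human endothelial cells and peripheral blood mononuclear cells were co-cultured and exposed to chemical for 24 hours. E-selectin levels were then quantified by ELISA, with bidirectional curve fitting normalised to DMSO controls.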

Read-out in test [6]: Monokine induced gamma interferon (MIG), CXCL9 (gene 4283)
Kind of test: BSK_SAg_MIG: BioMAP Diversity Plus: SAg Assay for Monokine induced gamma interferon (MIG) Biomarker Activity (AID 2283092). To be noted: primary human HUVEC with PBMC; actives raise or lower the signal. Put shortly: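 Endothelial cells and PBMC were co-cultured, exposed to test chemicals, and sampled 24 h later. MIG was measured by ELISA, and responses were fitted in both directions relative to DMSO.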

Test [7] in a line: BSK_SAg_PBMCCytotoxicity: PBMC Cytotoxicity Assessment in the BioMAP Diversity Plus: SAg Assay (AID 2283093).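 Further: PBMC viability measured as Alamar Blue reduction fluorescence at 546/580 nm; fitted both ways against DMSO so a hit may be loss or gain of signal.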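 On AC50: PBMC superantigen activated with SEB plus TSST-1 one hour after compound addition.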 To be noted: primary human HUVEC with PBMC. The method, boiled down:
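HUVEC/PBMC co-culture; PBMC exposed to chemical 1 h before SEB and TSST-1 activation (20 ng/mL each), incubated 90 h, then Alamar Blue 6 h, fluorescence 546/580 nm. Bidirectional fit versus DMSO baseline.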

Read-out in test [8]: Interleukin-8 (IL8), CXCL8 (gene 3576)
The test is described as follows: BSK_SAg_IL8: BioMAP Diversity Plus: SAg Assay for Interleukin-8 (IL8) Biomarker Activity (AID 2283094). As to conditions: primary human HUVEC with PBMC; actives raise or lower the signal. Put shortly:
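In this co-culture of human umbilical vein endothelium with peripheral blood mononuclear cells, IL-8 is assayed by ELISA at 24 h. DMSO serves as baseline for bidirectional curve fitting.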

Test [9] can be described thus: BSK_SAg_Proliferation: Cell Proliferation Assessment in the BioMAP Diversity Plus: SAg Assay (AID 2283095).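 Further: relative cell number as total protein by SRB absorbance in sub-confluent culture.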 To be noted: primary human HUVEC with PBMC. Put shortly: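 Readout is SRB-stained protein (560 nm) in a primary human HUVEC and PBMC co-culture; sub-confluent cultures are read at 96 h. Activity is fitted bidirectionally using DMSO as baseline.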
Test [10] is described as follows: BSK_SAg_SRB: Viability Assessment in the BioMAP Diversity Plus: SAg Assay (AID 2283096).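 Further: cells read one day after compound addition; hits may be either gain or loss of signal compared with DMSO.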 As to conditions: primary human HUVEC with PBMC. Put shortly: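 Human umbilical vein endothelial cells co-cultured with PBMC, read 24 h after compound dosing. Total protein measured by sulforhodamine B staining (0.1% SRB after 10% TCA fixation, absorbance 560 nm); bidirectional fit versus DMSO baseline.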

E-selectin (Homo sapiens), sequence (P16581 whole entry, looked up): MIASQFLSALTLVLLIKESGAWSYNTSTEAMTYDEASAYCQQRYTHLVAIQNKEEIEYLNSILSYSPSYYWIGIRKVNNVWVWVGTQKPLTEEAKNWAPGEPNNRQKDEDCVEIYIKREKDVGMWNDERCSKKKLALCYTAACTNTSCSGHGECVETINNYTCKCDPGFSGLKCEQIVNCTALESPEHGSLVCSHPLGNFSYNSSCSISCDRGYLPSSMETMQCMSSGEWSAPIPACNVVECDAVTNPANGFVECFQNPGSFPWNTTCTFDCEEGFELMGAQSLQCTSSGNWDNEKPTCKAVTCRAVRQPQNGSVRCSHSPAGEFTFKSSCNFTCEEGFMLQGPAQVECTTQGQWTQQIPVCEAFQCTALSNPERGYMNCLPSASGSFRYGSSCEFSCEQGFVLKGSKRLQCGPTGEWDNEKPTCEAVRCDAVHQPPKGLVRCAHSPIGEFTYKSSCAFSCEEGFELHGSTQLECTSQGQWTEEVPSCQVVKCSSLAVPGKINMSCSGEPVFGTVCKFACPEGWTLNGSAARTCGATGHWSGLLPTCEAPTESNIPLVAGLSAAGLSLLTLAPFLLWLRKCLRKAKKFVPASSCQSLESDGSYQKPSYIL

As for `C=CCCCCCCCCCCCC`, the outcome in test [1], in test [2], in [3], in [4], in [5] and in [6] was inactive. For the same compound, the result in test [7], in [8], in [9] and in [10] was inactive.

As to `NC=O`, the outcome in test [1], in [2], in test [3], in test [4], in [5] and in [6] was inactive. Also, the outcome in test [7], in [8] and in [9] was inactive.

As usually defined, the AC50 is the concentration at which the activity in the assay is half-maximal. `CC(=O)O[C@]1(C(C)=O)CC[C@H]2[C@@H]3C=C(Cl)C4=CC(=O)[C@@H]5C[C@@H]5[C@]4(C)[C@H]3CC[C@@]21C`: the outcome in test [1], in test [4], in test [5], in [6], in test [7] and in test [8] was inactive. Further, the result in [9] was inactive. In addition, the results for the AC50 in test [2] and in [3] were 30.1 µM (active) and 30.5 µM (active), respectively.

For `CCCCC(CC)COP(=O)(OCC(CC)CCCC)OCC(CC)CCCC` (stereo not drawn), the result in [1], in [2], in [3], in test [4], in test [5] and in test [6] was inactive. The result in test [8] was inactive. The AC50 is 0.197 µM (active) in [7], 5.3 µM (active) in [9] and 5.38 µM (active) in test [10].

In the case of `Nc1nc(=S)c2[nH]cnc2[nH]1`, the outcome in test [1], in test [2], in [3], in test [4], in test [5] and in test [6] was inactive. Besides, the result in test [7] and in test [8] was inactive. In test [9], the AC50 is 13.5 µM (active).

Take `O=C1CCCCC1`: the result in test [1], in test [2], in test [3], in test [4], in test [5] and in test [6] was inactive. Besides, the outcome in test [7], in [8], in [9] and in test [10] was inactive.

In the case of `CSc1ccc(Oc2ccc(S(N)(=O)=O)cc2CN(C)C)cc1C`, the outcome in test [1], in [2], in [3], in [4], in test [5] and in [6] was inactive. For the same compound, the result in test [7], in test [8] and in test [10] was inactive. In test [9], the AC50 is 23.3 µM (active).

Consider `O=C1c2c(O)cccc2Cc2cccc(O)c21`, for which the result in test [1], in [2], in test [3], in test [4], in [5] and in test [6] was inactive. Further, the result in [7], in [8], in test [9] and in [10] was inactive.

Turning to `N[C@@H](Cc1c[nH]c2ccccc12)C(=O)O`, the outcome in [1], in [2], in [3], in [4], in test [5] and in test [6] was inactive. In addition, the result in test [8], in test [9] and in test [10] was inactive.

As for `COC(=O)[C@H]1[C@H]2C[C@@H]3c4[nH]c5cc(OC)ccc5c4CCN3C[C@H]2C[C@@H](OC(=O)c2cc(OC)c(OC)c(OC)c2)[C@@H]1OC`, the AC50 is 25.7 µM (active) in test [1], 26.6 µM (active) in test [2], 22.6 µM (active) in test [4] and 24.5 µM (active) in test [6]. In test [5], the result was inactive.

Regarding `CN(C)C(=O)NC1(c2ccccc2)CCN(CC[C@@]2(c3ccc(F)c(F)c3)CN(C(=O)c3ccccc3)CCO2)CC1`, the result in test [1], in test [2], in test [3], in test [4], in [5] and in test [6] was inactive. The outcome in [8] was inactive. Moreover, in test [9], the AC50 is 26.1 µM (active).

Turning to `CN(C)CCCN1c2ccccc2Sc2ccc(Cl)cc21`, the AC50 is 28.8 µM (active) in test [1]; 29.5 µM (active) in test [2]; 28.6 µM (active) in [3]; 27.7 µM (active) in test [5]; 16.4 µM (active) in test [7].

Take `Cc1ccc(-c2cc(C(F)(F)F)nn2-c2ccc(S(N)(=O)=O)cc2)cc1`: the AC50 in test [1] is 30.2 µM (active); in [2], 27.3 µM (active); in test [3], 26.9 µM (active); in [4], 30.5 µM (active); in test [5], 29.4 µM (active); in [6] it was 34.6 µM (active). Further, the AC50 in [8] is 23.9 µM (active); in test [9], 23 µM (active); in [10] it was 27.8 µM (active).

`COc1ccc(OC(F)(F)F)cc1CN[C@H]1CCCN[C@H]1c1ccccc1`: the result in test [1], in test [2], in [4], in test [5] and in test [6] was inactive. Also, the AC50 in test [3] is 20 µM (active); in test [8] it was 12.4 µM (active); in test [9] it was 32.6 µM (active); in test [10] it was 31.1 µM (active).

For the compound `O=C1O[C@H]([C@H](O)CO)C(O)=C1O`, the result in [1], in test [2], in test [3], in test [4], in test [5] and in test [6] was inactive. Also, the result in [8] and in [10] was inactive. Also, in test [9], the half-maximal activity concentration (AC50) is 12 µM (active).

Consider `NCCOCCOCCN`, for which the result in test [1], in test [2], in test [3], in [4], in test [5] and in test [6] was inactive. In addition, the result in [8], in test [9] and in test [10] was inactive.

On to `CCC(C)N(C)C(=O)c1cc2ccccc2c(-c2ccccc2Cl)n1` (stereo not drawn), for which the outcome in [1], in [2], in test [3], in test [4], in test [5] and in [6] was inactive. In addition, the outcome in [8], in test [9] and in test [10] was inactive.

Regarding `O=Cc1ccccc1C=O`, the result in [1], in [2], in test [3], in [4], in test [5] and in test [6] was inactive. Further, the outcome in [8], in test [9] and in test [10] was inactive.

Turning to `Oc1ccc(O)cc1`, the AC50 was 36.5 µM (active) in test [1]; 11.4 µM (active) in [2]; 20 µM (active) in test [3]; 23.9 µM (active) in test [5]; 7.06 µM (active) in [9]. The result in test [4], in [6], in test [8] and in test [10] was inactive.

On to `C/C=C/c1ccc(OC)cc1`, for which the outcome in [1], in test [2], in test [3], in [4], in test [5] and in test [6] was inactive. Further, the result in test [8], in test [9] and in test [10] was inactive.

Turning to `S=c1[nH]c2ccccc2s1`, the outcome in test [1], in test [3], in test [4], in [5], in test [6] and in test [7] was inactive. In addition, the result in test [8] and in test [9] was inactive.

On to `O=C(N[C@@H](c1ccccc1)[C@@H]1CCCCN1)c1cccc(C(F)(F)F)c1Cl`, for which the AC50 in test [1] is 20 µM (active); in [2] it was 20 µM (active); in test [3], 20 µM (active); in test [4] it was 23.4 µM (active); in test [5], 12.3 µM (active); in test [8], 14.3 µM (active). For the same compound, the AC50 in test [9] was 14.4 µM (active); in test [10] it was 26.5 µM (active). In addition, the result in test [6] was inactive.
